Measured values as given in PubChem BioAssay (Tox21).
Results filed as inconclusive are left out. The source made the active and inactive calls. Unless noted, calls come from the whole dose curve; as a rule, active = well fitted curve in the direction sought with a large enough effect in the repeat runs; inconclusive = weak or mixed curves; inactive = no such curve, though single readings can be large; an effect the other way counts as inactive or inconclusive.

Experiments:
[1] = A CellTox Green Cytotoxicity Assay to monitor cytotoxicity in HepG2 cells - 8 hour (AID 1224890); note: nearly all actives have a fitted effect of over 45% in size
How it was run: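 Measurements at 0, 8, 16, 24, 32 and 40 h of treatment captured CellTox Green fluorescence in HepG2 cells that had been co-plated with reagent and preincubated 5 h at 37 C/5% CO2.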

[2] = qHTS assay to identify small molecule antagonists of the estrogen receptor alpha (ER-alpha) signaling pathway using the BG1 cell line in the presence of 0.1 nM 17-beta-estradiol - cell viability counter screen (AID 1259241); note: nearly all actives have a fitted effect of over 40% in size
How it was run: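 VM7Luc4E2 cells (endogenous ER-alpha, 4×ERE-luciferase), hormone-starved 5 days in charcoal-stripped FBS, were treated with compounds plus 0.1 nM 17beta-estradiol for 22 hr at 37C; viability read in same wells as CellTiter-Fluor live-cell protease fluorescence.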

[3] = qHTS assay to identify small molecule antagonists of the androgen receptor (AR) signaling pathway using the MDA cell line in the presence of 0.5 nM R1881 - cell viability counter screen (AID 1259242); note: nearly all actives have a fitted effect of over 45% in size
How it was run: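 Concentration-response screen of compounds for toxicity in MDA-kb2 reporter cells: 16 hr at 37C with 0.5 nM R1881, endpoint live-cell protease fluorescence measured in the reporter wells.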

[4] = biological target: Estrogen receptor (Homo sapiens) (UniProt P03372); experiment: qHTS assay to identify small molecule antagonists of the estrogen receptor alpha (ER-alpha) signaling pathway using the BG1 cell line in the presence of 0.1 nM 17-beta-estradiol (AID 1259244); note: nearly all actives have a fitted effect of over 50% in size
Sequence of Estrogen receptor (Homo sapiens) (P03372 whole entry, looked up): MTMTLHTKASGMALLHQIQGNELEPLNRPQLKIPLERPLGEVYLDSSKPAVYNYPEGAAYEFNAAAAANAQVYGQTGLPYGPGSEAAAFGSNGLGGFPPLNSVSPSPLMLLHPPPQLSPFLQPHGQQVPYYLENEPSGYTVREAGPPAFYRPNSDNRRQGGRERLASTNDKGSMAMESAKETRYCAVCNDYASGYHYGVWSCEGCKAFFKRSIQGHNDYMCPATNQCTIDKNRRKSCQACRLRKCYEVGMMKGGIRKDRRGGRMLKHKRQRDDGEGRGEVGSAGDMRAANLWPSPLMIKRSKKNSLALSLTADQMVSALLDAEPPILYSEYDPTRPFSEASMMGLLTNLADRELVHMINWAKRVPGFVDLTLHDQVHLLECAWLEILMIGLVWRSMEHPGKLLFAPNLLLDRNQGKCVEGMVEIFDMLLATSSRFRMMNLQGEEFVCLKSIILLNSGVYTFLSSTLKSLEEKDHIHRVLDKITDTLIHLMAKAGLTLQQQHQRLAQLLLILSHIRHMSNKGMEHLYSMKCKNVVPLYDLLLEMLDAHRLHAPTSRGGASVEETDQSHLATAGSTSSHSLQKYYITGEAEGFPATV
How it was run: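 Compounds were tested against 0.1 nM (final) 17beta-estradiol in VM7Luc4E2 cells, which express full-length ER-alpha and an ERE-luciferase reporter; luminescence was recorded following 22 h exposure.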

[5] = qHTS assay to identify small molecule HDAC inhibitors (AID 1259364);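 note: wild-type HCT-116 cells with endogenous class I/II HDAC activity; top concentration of the series differs between compounds; nearly all actives have a fitted effect of over 45% in size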
How it was run: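 Screening used wild-type human colon HCT-116 cells incubated overnight, dosed with compounds for 2 hours, and assayed with a homogeneous luminogenic HDAC I/II reagent for 30 minutes at room temperature.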

[6] = qHTS assay to identify small molecule HDAC inhibitors - cell viability counter screen (AID 1259365); note: series mostly up to about 92 µM; nearly all actives have a fitted effect of over 50% in size
How it was run: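 Wild-type HCT-116 cells were seeded at 1,500 per well, incubated overnight at 37 C, then exposed to compounds in DMSO for 2hr. Viability was read by CellTiter-Glo luminescence after 30min at room temperature.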

[7] = qHTS assay to identify small molecule agonists of the sonic hedgehog signaling (Shh) pathway - cell viability counter screen (AID 1259366); note: nearly all actives have a fitted effect of over 50% in size
How it was run: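 NIH/3T3-derived 3T3 Gli1-Luc cells (stable Gli1-responsive firefly luciferase reporter) were seeded, rested 4 hr at 37 C/5% CO2, then exposed to compounds in DMSO for 24 hr; viability was read by CellTiter-Fluor fluorescence in the same wells.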

[8] = qHTS assay to identify small molecule antagonists of the sonic hedgehog signaling (Shh) pathway - cell viability counter screen (AID 1259367); note: nearly all actives have a fitted effect of over 55% in size
How it was run: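 Conditioned medium drove Shh signaling in 3T3 Gli1-Luc cells exposed to compounds at 37C and 5% CO2. Viability was determined from CellTiter-Fluor fluorescence, with reagent incubated 1 hr after 23 hr of treatment.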

[9] = qHTS assay to identify small molecule agonists of the sonic hedgehog signaling (Shh) pathway (AID 1259368; calls by dose curve; note: series mostly up to about 92 µM; nearly all actives have a fitted effect of over 15% in size)
How it was run: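 Hedgehog pathway agonism scored by increased firefly luciferase luminescence in 3T3Gli1-Luc cells treated 24 hr at 37 C; detection used a 30 min room-temperature reagent incubation.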

[10] = qHTS assay to identify small molecule antagonists of the sonic hedgehog signaling (Shh) pathway (AID 1259369; calls by dose curve; note: nearly all actives have a fitted effect of over 45% in size)
How it was run: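 NIH/3T3 stable Gli1-Luc clone, 2,000 cells/well, 4hr settle; cpd + conditioned medium 24hr; Luc reagent 30min RT; luminescence.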

[11] = biological target: Estrogen receptor beta (Homo sapiens) (UniProt Q92731); experiment: qHTS assay to identify small molecule agonists of the estrogen receptor beta (ER-beta) signaling pathway (AID 1259377; active = well fitted activation curve with a large enough effect in the signal ratio in the repeat runs, not every such curve was filed as active; the % refers to the signal ratio)
Sequence of Estrogen receptor beta (Homo sapiens) (Q92731 whole entry, looked up): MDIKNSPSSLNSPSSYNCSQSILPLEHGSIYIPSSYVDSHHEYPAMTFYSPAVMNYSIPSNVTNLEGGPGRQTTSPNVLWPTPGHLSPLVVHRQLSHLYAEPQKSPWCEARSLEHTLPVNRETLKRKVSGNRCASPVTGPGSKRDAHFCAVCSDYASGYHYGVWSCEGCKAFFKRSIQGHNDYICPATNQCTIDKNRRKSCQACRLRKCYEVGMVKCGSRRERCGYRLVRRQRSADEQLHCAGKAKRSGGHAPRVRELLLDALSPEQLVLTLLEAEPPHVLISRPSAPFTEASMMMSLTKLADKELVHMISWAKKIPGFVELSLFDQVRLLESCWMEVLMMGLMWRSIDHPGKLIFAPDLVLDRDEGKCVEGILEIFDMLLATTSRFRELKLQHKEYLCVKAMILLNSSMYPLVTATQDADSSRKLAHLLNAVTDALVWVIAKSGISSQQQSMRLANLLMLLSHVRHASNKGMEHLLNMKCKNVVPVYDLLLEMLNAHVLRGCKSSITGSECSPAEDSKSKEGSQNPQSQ
How it was run: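 ER-beta-UAS-bla HEK293T (GripTite) cells carrying a UAS-driven beta-lactamase reporter, in medium with 2% charcoal-stripped FBS, were exposed to compounds for 16 hr at 37C; LiveBLAzer B/G FRET substrate was then added and fluorescence read after 2 hours at room temperature.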

[12] = biological target: Estrogen receptor beta (Homo sapiens) (UniProt Q92731); experiment: qHTS assay to identify small molecule antagonists of the estrogen receptor beta (ER-beta) signaling pathway (AID 1259378; active = well fitted inhibition curve with a large enough effect in the signal ratio in the repeat runs, not every such curve was filed as active; the % refers to the signal ratio)
How it was run: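 ER-beta-UAS-bla HEK293T (GripTite) cells in 2% charcoal-stripped FBS medium were preincubated 6 hr at 37C, dosed with compound, then stimulated with 1 nM E2 (final) for 16 hr; beta-lactamase reporter read by B/G FRET fluorescence after 2 hr substrate loading.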

[13] = qHTS assay to identify small molecule agonists of the androgen receptor (AR) signaling pathway in the presence of an antagonist - cell viability counter screen (AID 1259379);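 note: MDA-kb2 human breast cancer cells carrying an MMTV luciferase reporter; series mostly up to about 92 µM; nearly all actives have a fitted effect of over 25% in size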
How it was run: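 MDA-kb2 viability measured by CellTiter-Fluor fluorescence in the same wells as the luciferase signal; nilutamide 3.0uM final; 15-point compound titration; 16 hr at 37C.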

[14] = qHTS assay to identify small molecule agonists of the estrogen receptor beta (ER-beta) signaling pathway - cell viability counter screen (AID 1259380); note: nearly all actives have a fitted effect of over 30% in size
How it was run: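 Measured: luminescence from CellTiter-Glo after 30 min at room temperature, added to wells already read for the LiveBLAzer FRET reporter (2 hr substrate); ER-beta-UAS-bla HEK293T cells had 16 hr compound treatment at 37C, 5% CO2.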

[15] = biological target: Estrogen receptor (Homo sapiens) (UniProt P03372); experiment: qHTS assay to identify small molecule agonists of the estrogen receptor alpha (ER-alpha) signaling pathway in the presence of an antagonist (AID 1259383; calls by dose curve; note: top concentration of the series differs between compounds; nearly all actives have a fitted effect of over 15% in size)
How it was run: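 Quantitative HTS confirmation: compounds titrated at 15 concentrations onto estrogen-deprived VM7Luc4E2 cells carrying a four-ERE luciferase construct, with ICI-182,780 present at 10.0nM final. Signal is luminescence after 22hr exposure.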

[16] = qHTS assay to identify small molecule agonists or antagonists of the thyroid stimulating hormone receptor (TSHR) signaling pathway - wild type cell line counter screen (AID 1259384; calls by dose curve)
How it was run: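 Wild-type HEK293 cells were plated 18 h at 37 C/5% CO2, pin-dosed with compound plus Ro20-1724 medium, held 30 min at room temperature, then given cAMP-d2 and anti-cAMP-cryptate; fluorescence was read after 1 h. Fifteen concentrations, triplicate.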

[17] = qHTS assay to identify small molecule phospholipidosis (PLD) inducers (AID 1259344; active = well fitted curve in the direction sought with a large enough effect; an effect the other way counts as inactive or inconclusive)
How it was run: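 After 4 h attachment on collagen I, HepG2 cells were dosed with compound alongside LipidTOX Red, kept 24 h at 37 C, fixed, and imaged for lamellar phospholipid pits.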

[18] = qHTS assay to identify small molecule antagonists of the estrogen receptor beta (ER-beta) signaling pathway - cell viability counter screen (AID 1259382); note: series mostly up to about 92 µM; nearly all actives have a fitted effect of over 55% in size
How it was run: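 Readout: luminescence, CellTiter-Glo, same wells as bla assay. System: ER-beta-UAS-bla GripTite HEK293T, 2% charcoal-stripped FBS. Exposure: compounds plus 1nM 17-beta-estradiol, 16 hr, 37C.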

[19] = biological target: Androgen receptor (Homo sapiens) (UniProt P10275); experiment: qHTS assay to identify small molecule agonists of the androgen receptor (AR) signaling pathway in the presence of an antagonist (AID 1259381; calls by dose curve; note: nearly all actives have a fitted effect of over 15% in size)
Sequence of Androgen receptor (Homo sapiens) (P10275 whole entry, looked up): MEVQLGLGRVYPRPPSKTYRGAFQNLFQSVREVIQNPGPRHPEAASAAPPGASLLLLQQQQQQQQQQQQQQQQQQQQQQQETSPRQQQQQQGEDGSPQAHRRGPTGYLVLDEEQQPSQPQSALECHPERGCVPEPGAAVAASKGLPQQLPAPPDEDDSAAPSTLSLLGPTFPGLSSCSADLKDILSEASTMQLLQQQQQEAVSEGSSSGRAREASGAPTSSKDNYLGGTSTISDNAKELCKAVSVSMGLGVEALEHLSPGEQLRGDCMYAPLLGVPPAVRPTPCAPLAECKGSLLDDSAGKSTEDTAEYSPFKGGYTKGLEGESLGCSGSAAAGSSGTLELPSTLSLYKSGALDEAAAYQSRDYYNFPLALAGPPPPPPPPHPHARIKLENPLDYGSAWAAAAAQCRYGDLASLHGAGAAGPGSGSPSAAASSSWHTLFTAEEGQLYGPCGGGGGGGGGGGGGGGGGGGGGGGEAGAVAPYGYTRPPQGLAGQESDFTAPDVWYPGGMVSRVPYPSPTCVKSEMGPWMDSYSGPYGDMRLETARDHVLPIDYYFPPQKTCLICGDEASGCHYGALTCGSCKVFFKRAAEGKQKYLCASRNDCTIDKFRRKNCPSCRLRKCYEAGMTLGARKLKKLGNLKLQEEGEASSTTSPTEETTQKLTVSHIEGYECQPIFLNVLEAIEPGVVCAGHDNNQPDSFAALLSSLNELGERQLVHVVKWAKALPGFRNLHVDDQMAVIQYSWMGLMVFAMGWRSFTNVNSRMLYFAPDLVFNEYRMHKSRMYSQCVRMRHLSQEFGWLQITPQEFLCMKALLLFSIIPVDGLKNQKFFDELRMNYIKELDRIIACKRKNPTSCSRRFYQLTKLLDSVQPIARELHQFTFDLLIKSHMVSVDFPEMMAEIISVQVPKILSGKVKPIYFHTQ
How it was run: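 Luminescent ONE-Glo read, 30min at room temperature, follows 16hr compound exposure (15 concentrations) of MDA-kb2 cells at 37C, 0% CO2, with nilutamide added at 3.0uM final.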
% is set by controls: 0 for no effect and ±100 for the full control effect.

O=C(O)c1ccc(Cl)cc1Cl
inactive: outcome [1] | Potency [2] | outcome [3] | Potency [4] | Potency [5] | outcome [6] | Potency [7] | Potency [8] | outcome [9] | Potency [10] | Potency [11] | outcome [12] | Potency [13] | Potency [14] | outcome [15] | outcome [16]

O=C(CS(=O)Cc1ccco1)NC/C=C\COc1cc(CN2CCCCC2)ccn1 (stereo not drawn)
inactive: outcome [1] | Potency [2] | outcome [3] | outcome [17] | Potency [5] | outcome [6] | Potency [7] | Potency [8] | outcome [9] | Potency [10] | Potency [11] | outcome [12] | Potency [13] | Potency [14] | outcome [18] | outcome [15] | outcome [16]

O=C(NCCN1CCOCC1)c1ccc(Cl)cc1
inactive: outcome [1] | Potency [2] | outcome [3] | outcome [17] | Potency [5] | outcome [6] | Potency [7] | Potency [8] | outcome [9] | Potency [10] | Potency [11] | outcome [12] | Potency [13] | Potency [14] | outcome [18] | outcome [16]

CCCCOCCOC(=O)COc1nc(Cl)c(Cl)cc1Cl
inactive: outcome [1] | Potency [2] | outcome [3] | Potency [4] | Potency [5] | outcome [6] | Potency [8] | outcome [9] | Potency [10] | Potency [14] | outcome [18] | outcome [15] | outcome [16]

C=C(C)C(=O)OCc1ccccc1
inactive: outcome [1] | Potency [2] | outcome [3] | Potency [4] | Potency [5] | outcome [6] | Potency [7] | Potency [8] | outcome [9] | Potency [10] | Potency [13] | Potency [14] | outcome [18] | outcome [15]

O=S(O)(O)=S
inactive: cytotoxicity increase [1] 4.07% [at 6.97 µM] | activity change, negative = cytotoxicity [2] 6.4% [at 8.39 µM] | viability change, negative = cytotoxic [3] -0.767% [at 8.39 µM] | activity change, negative = inhibition [4] 19% [at 8.39 µM] | activity change, negative = inhibition [5] 3.04% [at 8.39 µM] | activity change, negative = cytotoxicity [6] 0.217% [at 8.39 µM] | viability change, negative = cytotoxic [7] -0.643% [at 8.39 µM] | viability change, negative = cytotoxic [8] 1.07% [at 8.39 µM] | activity change [9] -0.163% [at 8.39 µM] | activity change, negative = inhibition [10] 0.751% [at 8.39 µM] | activity, negative = inhibition [12] 6.44% [at 8.39 µM] | activity change, negative = cytotoxicity [13] 1.18% [at 8.39 µM] | activity change, negative = cytotoxicity [14] -9.09% [at 8.39 µM] | activation [15] 0.31% [at 8.39 µM] | cAMP activity change [16] 0.958% [at 8.39 µM]

CCOC(=O)/C=C/c1ccccc1
inactive: outcome [1] | Potency [2] | outcome [3] | Potency [4] | Potency [5] | outcome [6] | Potency [8] | outcome [9] | Potency [10] | Potency [14] | outcome [18] | outcome [15] | outcome [16]

CC(C)OC(=O)CCCCC(=O)OC(C)C
inactive: outcome [1] | Potency [2] | outcome [3] | Potency [4] | Potency [5] | outcome [6] | Potency [7] | outcome [9] | Potency [10] | Potency [11] | outcome [12] | Potency [13] | Potency [14] | outcome [15] | outcome [16]

NCCS
inactive: outcome [1] | Potency [2] | outcome [3] | outcome [17] | Potency [5] | outcome [6] | Potency [7] | Potency [8] | outcome [9] | Potency [10] | Potency [11] | outcome [12] | Potency [13] | Potency [14] | outcome [18]

BrCCCCCBr
inactive: outcome [1] | Potency [2] | outcome [3] | Potency [4] | Potency [5] | outcome [6] | Potency [7] | Potency [8] | outcome [9] | Potency [11] | outcome [12] | Potency [13] | Potency [14] | outcome [15] | outcome [16]

CN(C)c1ccc(C=O)cc1
inactive: outcome [1] | Potency [2] | outcome [3] | Potency [4] | outcome [6] | Potency [7] | Potency [8] | outcome [9] | Potency [10] | Potency [11] | outcome [12] | Potency [13] | Potency [14] | outcome [18] | outcome [15] | outcome [16]

Cc1c(I)c(=O)n(-c2ccccc2)n1C
inactive: outcome [1] | Potency [2] | outcome [3] | Potency [4] | outcome [17] | Potency [5] | outcome [6] | outcome [9] | Potency [10] | outcome [12] | Potency [13] | Potency [14] | outcome [18] | outcome [15] | outcome [16]

Cc1[nH]cnc1-c1ccc(Cl)cc1
inactive: outcome [1] | Potency [2] | outcome [3] | Potency [4] | Potency [5] | outcome [6] | Potency [8] | outcome [9] | Potency [10] | Potency [19] | outcome [18] | outcome [15] | outcome [16]

CCNC(=O)C1CC(C)CCC1C(C)C (stereo not drawn)
inactive: outcome [1] | Potency [2] | outcome [3] | Potency [4] | Potency [5] | outcome [6] | Potency [7] | Potency [8] | outcome [9] | Potency [10] | Potency [13] | Potency [14] | outcome [18] | outcome [15] | outcome [16]
